Broadly, the inhibition is how much of the control response was suppressed.

This assay has as its system VP16. Briefly: ROR modulator nuclear receptor reporter panel, late-stage follow-up, ROR modulator project, cell-based, luciferase reporter (AID 2117). The settings on record: fold change: ROR/LXR/VP16, max fold change, at 10 µM; inhibition: ROR/LXR/VP16, at 10 µM, stronger effect = higher value. (In general: A reporter such as luciferase makes a cellular process visible.)

Calls of active or inactive are those of the source. No rule for the calls is given here.

In the case of `O=S(=O)(Nc1ccc(C(O)(C(F)(F)F)C(F)(F)F)cc1)c1ccc(Cl)c2nonc12`, the fold change is 0.61 and the inhibition was 39% (inactive).

With `COc1cccc(S(=O)(=O)Nc2ccc(C(O)(C(F)(F)F)C(F)(F)F)cc2)c1`, the fold change was found to be 0.91 and the inhibition was 9% (inactive).

Regarding `CC(C)(C)c1ccc(S(=O)(=O)Nc2ccc(C(O)(C(F)(F)F)C(F)(F)F)cc2)cc1`, the fold change came out at 0.9 and the inhibition is 10% (inactive).

For the compound `COC(=O)c1sccc1S(=O)(=O)Nc1ccc(C(O)(C(F)(F)F)C(F)(F)F)cc1`, the fold change worked out at 0.94 and the inhibition stood at 6%.

Regarding `O=S(=O)(Nc1ccc(C(O)(C(F)(F)F)C(F)(F)F)cc1)c1cccc2ccccc12`, the fold change stood at 0.95 and the inhibition is 5% (inactive).

As to `O=S(=O)(Nc1ccc(C(O)(C(F)(F)F)C(F)(F)F)cc1)c1cccc2cccnc12`, the fold change is 1.03 and the inhibition is 0% (inactive).

(Values after PubChem BioAssay AID2117 (The Scripps Research Institute Molecular Screening Center, 2009).)
